This note sets out measurements from PubChem BioAssay (Tox21).

Experiment [1] can be described thus: Nuclear factor erythroid 2-related factor 2/antioxidant responsive element (Nrf2/ARE) small molecule agonists: luciferase reporter gene qHTS assay in human keratinocytes (AID 1919969). Further: nearly all actives have a fitted effect of over 35% in size. In general terms: Reporter assays use an easily measured gene product as a stand-in for the process of interest.
The target in experiment [2] is Gonadotropin-releasing hormone receptor (Homo sapiens) (UniProt P30968). The experiment can be described thus: Human gonadotropin-releasing hormone receptor (GnRHR) small molecule agonists, calcium flux assay in GnRHR-HEK293 cells (AID 1920063). Further: nearly all actives have a fitted effect of over 35% in size. In short, it runs like this:
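Intracellular calcium rise is the read-out: engineered human GnRHR HEK293 cells, dye-loaded, are exposed to DMSO-dissolved compounds and fluorescence at Ex/Em 480/540 is tracked for 3 min.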
For orientation: A change in cytosolic calcium serves as a functional read-out for many receptors and channels.

Experiment [3] concerns the target KiSS-1 receptor (Homo sapiens) (UniProt Q969F8). The experiment is described as follows: Human kisspeptin (KISS1R) small molecule agonists, calcium flux assay in KISS1R-HEK293 cells (AID 1920064; active means well fitted activation curve with a large enough effect in the repeat runs). In short, it runs like this:
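Concentration-response testing used 15 concentrations in triplicate on human KISS1R-expressing HEK293 cells. Calcium-dependent fluorescence (Ex/Em 480/540) was followed kinetically for 3 min after compound transfer.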

Experiment [4] is described as follows: p53 small molecule agonists, cell-based qHTS assay with human liver microsomes (AID 1963577). In short, it runs like this: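 In this qHTS, p53 response-element beta-lactamase cells receive test compound together with a microsome/NADPH activating system (0.5 mg/mL final each) and are incubated 16 h at 37 C before LiveBLAzer fluorescence detection.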
A short description of experiment [5]: p53 small molecule agonists, cell-based qHTS assay with rat liver microsomes (AID 1963578). In short, it runs like this:
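Agonist mode in p53RE-bla reporter cells, with compounds co-incubated 16 h at 37 C alongside 0.5 mg/mL rat liver microsomes and 0.5 mg/mL NADPH (final), followed by a 2 h LiveBLAzer detection step.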
In general terms: In qHTS, concentration-response curves come from the screen itself.

Experiment [6] can be described thus: p53 small molecule agonists, cell-based qHTS assay with human liver microsomes: qHTS cell viability counter screen (AID 1963579). Further: nearly all actives have a fitted effect of over 45% in size. In short, it runs like this:
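Metabolically activated exposure: compounds, human liver microsomes and NADPH (0.5 mg/mL final apiece) were added to p53RE-bla cells seeded 5 h earlier, left 16 h at 37 C, and then assessed for viability by CellTiter-Glo luminescence.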

The nature of experiment [7]: p53 small molecule agonists, cell-based qHTS assay with rat liver microsomes: qHTS cell viability counter screen (AID 1963580). Further: nearly all actives have a fitted effect of over 45% in size. In short, it runs like this:
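Cytotoxicity counter screen: intracellular ATP measured by CellTiter-Glo luminescence in the same wells as the beta-lactamase reporter read, on HCT-116 p53RE-bla cells exposed 16 h at 37 C to compounds with rat liver microsomes and NADPH, each 0.5 mg/mL final.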

A short description of experiment [8]: p53 small molecule agonists, cell-based qHTS assay: qHTS cell viability counter screen (AID 1963581). Further: nearly all actives have a fitted effect of over 45% in size. In short, it runs like this: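 Luminescence from CellTiter-Glo, reflecting ATP content, serves as the cytotoxicity measure; it is taken after the 2 h reporter substrate step in HCT-116 p53RE-bla cells dosed for 16 h at 37 C.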
Experiment [9] in a line: p53 small molecule agonists, cell-based qHTS assay (AID 1963582; active means well fitted activation curve with a large enough effect in the signal ratio in the repeat runs, not every such curve was filed as active; the % refers to the signal ratio). In short, it runs like this: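 After plating, p53RE-bla cells sat 5 h in the incubator; compounds or DMSO vehicle were pinned in; a 16 h incubation at 37 C followed; FRET substrate was added and, 2 h later at RT, fluorescence was measured.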
Experiment [10] concerns the target 5-hydroxytryptamine receptor 2A (Homo sapiens) (UniProt P28223). The experiment can be described thus: 5-hydroxytryptamine receptor 2A (HTR2A) small molecule antagonists, cell-based qHTS assay (AID 1963586). Further: nearly all actives have a fitted effect of over 45% in size. In short, it runs like this:
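CHO cells stably expressing human HTR2A were plated for 18 h at 37 C, then loaded with calcium dye for 1 h. Compounds were preincubated 5 min at room temperature before DOI (4 nM solution) was added. Kinetic fluorescence was read for 3 min.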

For experiment [11], the target named is Muscarinic acetylcholine receptor M1 (Homo sapiens) (UniProt P11229). The experiment is described as follows: Cholinergic receptor muscarinic 1 (CHRM1) small molecule antagonists, cell-based qHTS assay (AID 1963588). Further: nearly all actives have a fitted effect of over 40% in size. In short, it runs like this:
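Compounds were tested at 15 concentrations in three independent runs. Dye-loaded CHRM1-CHO cells were exposed 5 min at room temperature before stimulation by acetylcholine added at 50nM. Intracellular calcium was read kinetically on FDSS for 3 min.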

Experiment [12] shares this target. The experiment is described as follows: Cholinergic receptor muscarinic 1 (CHRM1) small molecule agonists, cell-based qHTS assay (AID 1963589). Further: nearly all actives have a fitted effect of over 35% in size. In short, it runs like this:
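Fluorescent calcium dye reports M1 activation in stably transfected CHO cells. Compounds, 15 concentrations, added after 1 h dye loading at 37 C; kinetic reading at 1 sec intervals.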

The nature of experiment [13]: cAMP Responsive Elements (CRE) small molecule agonists, cell-based qHTS assay (AID 1963590). In short, it runs like this: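 Compound exposure lasted 3 h at 37 C/5% CO2 in CRE-bla HEK 293T cells grown in assay medium with 10% dialyzed FBS and 25 mM HEPES. Reporter signal came from LiveBLAzer B/G FRET substrate, 2 h, room temperature.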
Experiment [14] is described as follows: cAMP Responsive Elements (CRE) small molecule antagonists, cell-based qHTS assay (AID 1963591; active means well fitted inhibition curve with a large enough effect in the signal ratio in the repeat runs, not every such curve was filed as active; the % refers to the signal ratio). In short, it runs like this: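 Stimulation used NKH477 at a final 0.25 uM for 3 h in compound-treated CRE-bla HEK293T cells, seeded 18 h beforehand. Reporter activity was measured with LiveBLAzer B/G FRET substrate after 2 h at room temperature.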
Experiment [15] concerns the target Beta-2 adrenergic receptor (Homo sapiens) (UniProt P07550). The experiment is described as follows: Adrenergic beta2 receptor (ADRB2) small molecule antagonists, cell-based qHTS assay (AID 1963592). Further: series mostly up to about 92 µM; nearly all actives have a fitted effect of over 50% in size. In short, it runs like this:
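Assay format: CHO-ADRB2 cells, 18-20hr seeding at 37C/5% CO2, then compound plus 1nM isoproterenol agonist mix for 0.5hr RT. Homogeneous time-resolved fluorescence cAMP detection after 1hr, expressed as 665/615 nm ratio.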

Experiment [16] concerns the target D(2) dopamine receptor (Homo sapiens) (UniProt P14416). The experiment can be described thus: Dopamine D2 receptor (DRD2) small molecule agonists, cell-based qHTS assay (AID 1963594). Further: nearly all actives have a fitted effect of over 35% in size. In short, it runs like this: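 HEK293 cells stably expressing human DRD2, pre-treated with PDE inhibitor Ro20-1724 (0.1 mM final) and compound 10 min at room temperature, then stimulated with NKH477 (200nM […]) for 30 min. cAMP read by HTRF (665/620 nm).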

The target is the same in experiment [17]. The experiment can be described thus: Dopamine D2 receptor (DRD2) small molecule antagonists, cell-based qHTS assay (AID 1963595; active means well fitted inhibition curve with a large enough effect in the signal ratio in the repeat runs, with a control signal flat; the % refers to the signal ratio; further: potency means the concentration at half of the fitted maximal effect). In short, it runs like this: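 Antagonist mode in DRD2-HEK293 cells: after compound addition with 0.1 mM Ro20-1724, cells received quinpirole (12 nM) and NKH477 (200 nM) for 30 min at room temperature; HTRF cAMP read after 1 h detection.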

Experiment [18] can be described thus: G protein-coupled receptor (GPCR) small molecule agonists, calcium flux assay: HEK293 wild type cell line counter screen (AID 1920065). In short, it runs like this: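 Fluorescence intensity signals activation. After overnight (18 h) culture and a 1 h calcium dye load at 37 C, compounds are added by pin tool and the plate read at 480/540 nm for 3 min in 1 s steps.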

Experiment [19] addresses Beta-2 adrenergic receptor (Homo sapiens) (UniProt P07550). The experiment is described as follows: Adrenergic beta2 receptor (ADRB2) small molecule agonists, cell-based qHTS assay (AID 1963593).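 Further: CHO cells stably overexpressing human ADRB2.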 In short, it runs like this:
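CHO cells stably over-expressing ADRB2 were plated overnight at 37C, then dosed with compounds plus a stimulation mix containing 100uM IBMX and 25uM Ro-20-1724 for 0.5hr at room temperature. cAMP was measured by HTRF competition, 1hr.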

For experiment [20], the target named is 5-hydroxytryptamine receptor 2A (Homo sapiens) (UniProt P28223). The experiment is described as follows: 5-hydroxytryptamine receptor 2A (HTR2A) small molecule agonists, cell-based qHTS assay (AID 1963587). Further: nearly all actives have a fitted effect of over 30% in size. In short, it runs like this: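 CHO cells stably expressing human HTR2A, plated 18 h, loaded with calcium dye 1 h at 37 C. Agonist mode: compounds added and intracellular calcium fluorescence recorded kinetically for 2 min at 1 sec intervals.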
Sequence of 5-hydroxytryptamine receptor 2A (Homo sapiens) (P28223 whole entry, looked up): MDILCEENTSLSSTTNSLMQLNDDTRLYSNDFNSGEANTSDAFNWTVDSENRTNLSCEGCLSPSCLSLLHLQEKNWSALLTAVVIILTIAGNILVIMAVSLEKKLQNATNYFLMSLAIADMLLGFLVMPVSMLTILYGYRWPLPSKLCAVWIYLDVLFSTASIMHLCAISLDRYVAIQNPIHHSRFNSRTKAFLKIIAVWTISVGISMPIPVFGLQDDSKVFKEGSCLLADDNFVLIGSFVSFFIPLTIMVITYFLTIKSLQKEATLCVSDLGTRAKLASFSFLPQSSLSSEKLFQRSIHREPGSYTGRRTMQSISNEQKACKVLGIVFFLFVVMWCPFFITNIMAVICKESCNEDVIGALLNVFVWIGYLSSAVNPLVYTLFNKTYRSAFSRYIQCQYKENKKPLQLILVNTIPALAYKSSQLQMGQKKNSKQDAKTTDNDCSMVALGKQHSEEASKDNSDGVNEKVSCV

Values without a mark were called inactive. Inconclusive results are not listed. Active and inactive are the calls of the source. Unless noted, the call rests on the fitted dose curve.

Sequence of D(2) dopamine receptor (Homo sapiens) (P14416 whole entry, looked up): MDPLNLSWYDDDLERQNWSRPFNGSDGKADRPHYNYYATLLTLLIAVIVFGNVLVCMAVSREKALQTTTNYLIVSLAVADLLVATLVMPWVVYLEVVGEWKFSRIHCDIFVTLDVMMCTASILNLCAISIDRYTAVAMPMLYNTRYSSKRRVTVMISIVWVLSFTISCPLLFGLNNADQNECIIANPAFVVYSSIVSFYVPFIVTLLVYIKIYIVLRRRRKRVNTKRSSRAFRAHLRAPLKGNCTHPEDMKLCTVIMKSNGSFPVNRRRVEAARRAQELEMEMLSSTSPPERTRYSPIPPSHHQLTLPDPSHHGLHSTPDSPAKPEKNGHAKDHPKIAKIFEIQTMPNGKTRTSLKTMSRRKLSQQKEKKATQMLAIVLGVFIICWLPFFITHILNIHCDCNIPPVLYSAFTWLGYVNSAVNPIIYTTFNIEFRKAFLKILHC
Sequence of Muscarinic acetylcholine receptor M1 (Homo sapiens) (P11229 whole entry, looked up): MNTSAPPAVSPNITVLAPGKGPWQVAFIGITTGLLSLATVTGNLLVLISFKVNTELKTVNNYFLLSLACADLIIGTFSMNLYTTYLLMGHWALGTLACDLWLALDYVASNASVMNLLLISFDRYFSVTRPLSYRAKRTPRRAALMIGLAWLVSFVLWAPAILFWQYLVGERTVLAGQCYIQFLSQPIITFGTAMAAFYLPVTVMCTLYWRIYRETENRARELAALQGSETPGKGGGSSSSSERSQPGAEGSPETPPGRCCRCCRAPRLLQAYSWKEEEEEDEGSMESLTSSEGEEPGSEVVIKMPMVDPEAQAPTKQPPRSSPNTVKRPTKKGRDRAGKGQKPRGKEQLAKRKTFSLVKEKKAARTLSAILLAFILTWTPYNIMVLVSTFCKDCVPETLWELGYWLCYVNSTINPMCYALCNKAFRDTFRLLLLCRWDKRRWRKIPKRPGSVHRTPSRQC
Sequence of Gonadotropin-releasing hormone receptor (Homo sapiens) (P30968 whole entry, looked up): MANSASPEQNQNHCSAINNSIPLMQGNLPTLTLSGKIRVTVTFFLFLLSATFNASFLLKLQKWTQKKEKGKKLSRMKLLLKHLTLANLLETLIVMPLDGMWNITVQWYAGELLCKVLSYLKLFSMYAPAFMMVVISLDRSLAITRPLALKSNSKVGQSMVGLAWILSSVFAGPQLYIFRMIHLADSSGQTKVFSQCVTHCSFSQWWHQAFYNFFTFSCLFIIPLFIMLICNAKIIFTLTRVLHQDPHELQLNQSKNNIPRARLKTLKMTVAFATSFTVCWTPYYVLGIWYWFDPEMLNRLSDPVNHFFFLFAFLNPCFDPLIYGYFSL
Sequence of KiSS-1 receptor (Homo sapiens) (Q969F8 whole entry, looked up): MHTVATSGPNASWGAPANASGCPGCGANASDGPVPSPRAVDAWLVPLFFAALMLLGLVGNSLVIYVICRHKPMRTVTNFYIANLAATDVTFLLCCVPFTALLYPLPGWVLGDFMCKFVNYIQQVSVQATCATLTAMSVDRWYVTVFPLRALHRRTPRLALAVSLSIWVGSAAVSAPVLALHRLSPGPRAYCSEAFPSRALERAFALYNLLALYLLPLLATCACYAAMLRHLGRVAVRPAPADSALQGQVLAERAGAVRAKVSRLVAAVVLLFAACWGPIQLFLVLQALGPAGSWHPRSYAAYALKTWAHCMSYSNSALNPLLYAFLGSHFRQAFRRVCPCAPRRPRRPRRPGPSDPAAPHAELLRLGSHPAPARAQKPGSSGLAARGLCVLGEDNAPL
Sequence of Beta-2 adrenergic receptor (Homo sapiens) (P07550 whole entry, looked up): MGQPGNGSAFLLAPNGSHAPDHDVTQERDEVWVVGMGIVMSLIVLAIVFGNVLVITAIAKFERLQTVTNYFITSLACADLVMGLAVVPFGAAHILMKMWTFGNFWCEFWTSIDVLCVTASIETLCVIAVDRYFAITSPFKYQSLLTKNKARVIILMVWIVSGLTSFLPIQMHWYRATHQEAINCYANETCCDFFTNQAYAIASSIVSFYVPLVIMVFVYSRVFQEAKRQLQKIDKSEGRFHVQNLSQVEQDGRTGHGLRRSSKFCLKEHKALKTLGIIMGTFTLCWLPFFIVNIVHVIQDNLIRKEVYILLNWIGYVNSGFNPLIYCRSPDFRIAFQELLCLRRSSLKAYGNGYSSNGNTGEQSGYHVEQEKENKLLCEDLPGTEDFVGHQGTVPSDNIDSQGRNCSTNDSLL

On to `O=Cc1ccc(Cl)cc1`, for which the Potency entry in [1], in experiment [2], in experiment [3], in experiment [4], in experiment [5] and in [6] was “inactive” in each case. Besides, the Potency result in experiment [7], in [8], in [9], in experiment [10], in experiment [11] and in experiment [12] was “inactive” throughout. In addition, the Potency entry in experiment [13], in [14], in experiment [15], in [16] and in experiment [17] was “inactive” throughout.

Take `Cc1cc(O)cc(C)c1Cl`: the Potency result in [1], in experiment [2], in experiment [3], in experiment [18], in experiment [6] and in experiment [7] was “inactive” in each case. Besides, the Potency entry in experiment [8], in experiment [13], in experiment [14], in [15], in experiment [16] and in experiment [17] was “inactive” each time.

Take `Clc1ccccc1C(c1ccccc1)(c1ccccc1)n1ccnc1`: the Potency entry in [2], in experiment [3], in experiment [4], in [5], in experiment [6] and in experiment [7] was “inactive” in each case. Besides, the Potency entry in experiment [9], in experiment [15] and in [19] was “inactive” throughout. Also, in experiment [17], the Potency was 61.1 µM (active).

Consider `CCCCC1CCC(O)CC1` (stereo not drawn), for which the Potency entry in experiment [1], in [2], in experiment [18], in experiment [4], in experiment [5] and in [6] was “inactive” in each case. Besides, the Potency entry in experiment [7], in experiment [8], in experiment [9], in experiment [10], in experiment [20] and in [11] was “inactive” each time. Also, the Potency result in experiment [12], in [13], in [14], in experiment [15], in experiment [19] and in [16] was “inactive” throughout. The Potency entry in experiment [17] was “inactive”.

Consider `CCC/C=C/C=O`, for which the Potency result in experiment [1], in experiment [2], in [3], in experiment [18], in experiment [6] and in experiment [7] was “inactive” each time. Moreover, the Potency entry in [8], in [10], in experiment [11], in experiment [12], in experiment [13] and in experiment [14] was “inactive” throughout. Further, the Potency result in experiment [15], in experiment [19], in [16] and in experiment [17] was “inactive” each time.

Take `COc1ccc(OC)c(C(O)CNC(=O)CN)c1` (stereo not drawn): the Potency entry in experiment [1], in [2], in [3], in [18], in [8] and in experiment [9] was “inactive” each time. Also, the Potency result in experiment [10], in experiment [11], in [12], in experiment [13], in experiment [14] and in [15] was “inactive” each time. The Potency result in [19], in experiment [16] and in [17] was “inactive” each time.

As for `Cc1cccc2cccnc12`, the Potency entry in experiment [3], in experiment [18], in experiment [4], in experiment [5], in experiment [6] and in [7] was “inactive” in each case. Moreover, the Potency entry in experiment [8], in [9], in [11], in [12], in [13] and in [14] was “inactive” throughout. Further, the Potency entry in experiment [15] and in experiment [17] was “inactive” in each case.

For `CC1(C)O[C@@H]2C[C@H]3[C@@H]4C[C@H](F)C5=CC(=O)C=C[C@]5(C)[C@@]4(F)[C@@H](O)C[C@]3(C)[C@]2(C(=O)CO)O1`, the Potency result in experiment [1], in [2], in experiment [3], in experiment [18], in [6] and in experiment [7] was “inactive” each time. Besides, the Potency entry in [15], in [19], in experiment [16] and in experiment [17] was “inactive” each time.
